mHTT CaM bind – inhibitors of human mutant huntingtin-calmodulin interaction | AlphaScreen His-mHTT/GST-CaM binding, luminescence | AID 1671202 | 3.6% of 190,000 active | P42858 | inhibition, % at 15 µM
Pf apPOL inh – Pf-apPOL DNA polymerase inhibition | inhibition, % at 10 µM | 0.25% of 210,000 active | Recombinant Pf-apPOL, molecular beacon fluorescence, 1.5 h
Each line names hits and unclear results; the compound was inactive in the other large screens. Only a selection was taken, and hits are over-represented in it overall. Cut-off read from the data, not from the text of the source: active = inhibition above about 50%; inactive = the rest.

O=C(c1cc(F)c(F)cc1Cl)N1CCN(c2ccc([N+](=O)[O-])c(N3CCCCC3)c2)CC1	none
Cc1cccc(C(=O)N2CCC3(CC2)NC(=O)N(Cc2cccc(Cl)c2)C3=O)c1	none
COc1cc(OC)cc(C2=Cc3ccccc3C(CC(C)=O)N2c2ccc(-c3cccs3)cc2)c1 (centres undefined)	none
COc1ccc2cc(C(=O)NC(C)=O)c(=Nc3ccc(C#N)cc3)oc2c1	Pf apPOL inh 65
Cc1cc(C)c(S(=O)(=O)N2CCCC(C)(C(=O)NCc3cccc(F)c3)C2)c(C)c1 (centres undefined)	none
O=c1c2c(-c3ccccc3)csc2nc2c3ccccc3c(NCc3ccco3)nn12	mHTT CaM bind 100.0
COc1ccc(N2CC(CNS(=O)(=O)c3ccc4c(c3)CCCC4)CC2=O)cc1 (centres undefined)	none
CCS(=O)(=O)c1ccc(CC(=O)Nc2nnc(-c3ccccc3Cl)o2)cc1	mHTT CaM bind 68
c1cc(CNc2ccc3c(c2)CCC3)ccn1	none
Cc1[nH]c(C(=O)N2CCC(CC(=O)NC(C)c3ccccc3)CC2)c(C)c1C (centres undefined)	none
O=C(Nc1c2c(nn1-c1ccccc1)CSC2)C1CC1	none
CCOC(=O)c1ccc(NS(=O)(=O)C2CC2)cc1	none
O=C(CS(=O)(=O)Cc1ccccc1)Nc1nnc(-c2ccccc2Cl)o1	none
Cc1ccc(NC2(c3ccccc3)C(=O)c3ccccc3C2=O)cc1	none
Cc1ccccc1C(NC(N)=O)c1ccccc1 (centres undefined)	none
CN(C)c1ccc(NC(=O)c2ccc(Cl)cc2)cc1	none
O=C(c1cc(-c2ccc(F)cc2)n[nH]1)N1CCN(c2ccc(-c3ccccn3)nn2)CC1	mHTT CaM bind 100.1
CNC(=O)C1CN(S(=O)(=O)c2ccc(C)cc2)CC12CCCC2 (centres undefined)	none
Cc1ccc(CN2CCC3(CC2)N=C(c2ccccc2)C(=O)N3)cc1	mHTT CaM bind 53.5
Cc1nn(Cc2ccc(Cl)cc2)c(C)c1NC(=O)c1noc2c1CCCCC2	mHTT CaM bind 67.2
COc1cccc(-c2noc(C3CCCN3C(=O)Nc3cc(C)cc(C)c3)n2)c1 (centres undefined)	none
CCN1CCc2c(sc(N)c2C#N)C1	none
Cc1cc2cc(CNC(=O)Cc3ccc(F)cc3)ccc2n1C	mHTT CaM bind 56.0
O=C(c1ccccc1)N1CCC(CCNS(=O)(=O)c2ccc(F)c(Cl)c2)CC1	none
CCc1ccccc1NC(=O)C1c2cc(OC)c(OC)cc2C(=O)N2CCc3ccccc3C12 (centres undefined)	mHTT CaM bind 63
COc1ccc(NC(=O)Cn2cc(-c3ccc(F)cc3)oc2=O)cc1	none
Cc1oc(C2CCN(C(=O)C3CCC3)CC2)nc1C(=O)N1CCCCC1	none
Cc1cc2nn(-c3ccccc3)nc2cc1N	none
O=[N+]([O-])c1cccc(C=Nc2ccc(O)c(-c3nc4ccccc4[nH]3)c2)c1O	mHTT CaM bind 68.0
Cc1ccnc(N2CCCC(C(=O)Nc3ccc(Cl)cc3C)C2)n1 (centres undefined)	none
O=C1CC(C=Cc2ccccc2)(Nc2ccc(S(=O)(=O)N3CCCC3)cc2)C(=O)N1C1CCCCC1 (centres undefined)	none (no result: mHTT CaM bind)
CC(=O)N1CCc2sc(S(=O)(=O)N3CCN(c4ccccc4)CC3)cc2C1	none
Cc1ccc(Cn2cnc3c2c(=O)n(C2CC2)c(=O)n3-c2ccc(F)cc2)cc1	none
O=C1NN(c2cccc(Br)c2)C(=O)/C1=C/c1ccc(N2CCOCC2)cc1	none
COc1cc([N+](=O)[O-])cc2c1OC1(C=C2)N(C)c2ccccc2C1(C)C (centres undefined)	mHTT CaM bind 71
CC(C)N1C(=O)C(C)(C(=O)NCc2ccc(Br)cc2)Oc2cccnc21 (centres undefined)	mHTT CaM bind 95
CCC(C)Oc1ccc(OCCSc2nc(C)cc(=O)[nH]2)cc1 (centres undefined)	none
COc1cccc(C2CC(c3cccc(OC)c3OC)n3nnnc3N2)c1 (centres undefined)	none
Cc1[nH]nc2c1C(c1ccco1)CC(c1ccco1)=C2 (centres undefined)	mHTT CaM bind 65 (no result: Pf apPOL inh)
Cc1cc(C)c(C)c(OCC(=O)Nc2ccccc2F)c1	none
O=C(CC1CSc2nccc(=O)n21)NCCC1=CCCCC1 (centres undefined)	none
CC(O)C(O)c1cnc2nc(N)[nH]c(=O)c2n1 (centres undefined)	none (no result: mHTT CaM bind)
CC/C(=C/c1ccccc1)c1cccc2[nH]c3c(OC)cccc3c12	mHTT CaM bind 54
CSc1nnc(-c2nn(C)c3c2CN(C(=O)c2cccc(Cl)c2)CC3)n1C	none
O=C(c1n[nH]c2c1CCCC2)N1CCC(Nc2cccnc2)C1 (centres undefined)	none
CN(C)C(CNC(=O)C(=O)NC1CCCC1)c1ccco1 (centres undefined)	none
COc1ccccc1C(=O)Nc1cc(Br)cc2cccnc12	none
COc1ccc(N(C)C(=O)c2nc(C)n(C3CCN(S(C)(=O)=O)CC3)c2C)cc1	mHTT CaM bind 85.8
O=[N+]([O-])c1ccccc1CNc1ccc2c(c1)CCC2	mHTT CaM bind 94
NS(=O)(=O)c1ccc(NC(=O)c2ccc([N+](=O)[O-])cc2)cc1	none
c1ccc(-c2noc(-c3cc(N4CCOCC4)nc4ccccc34)n2)cc1	none
CC1=NN(c2ccccc2)C(=O)/C1=C/c1ccccc1F	none
O=C1C2C3CCC(C3)C2C(=O)N1c1ccc(Cl)c(C(F)(F)F)c1 (centres undefined)	none
COc1ccc(CNc2cccc(N(C)C)c2)cc1	mHTT CaM bind 96
Cc1ccc(C2=NC3C=CC=CC3SC(c3cccc([N+](=O)[O-])c3)C2)cc1 (centres undefined)	none
Cc1nc2cc(NC(=O)Cc3csc(NC(=O)c4ccc(=O)[nH]c4)n3)ccc2s1	mHTT CaM bind 58.6

Assay outcomes from PubChem BioAssay.
